Source: PubChem BioAssay AID2570 (National Center for Advancing Translational Sciences (NCATS), 2010)
Records with an inconclusive call do not appear. Unmarked numbers belong to inactive results. The call rests on the fitted dose curve; in most records, active means well fitted curve in the direction sought with a large enough effect; inconclusive means small, poorly fitted or top-dose-only effect, or another doubt; inactive means no such curve, though single readings can be large or run the other way.

Molecular target: Vasopressin V1b receptor (Homo sapiens) (UniProt P47901)
Sequence (P47901 whole entry, looked up): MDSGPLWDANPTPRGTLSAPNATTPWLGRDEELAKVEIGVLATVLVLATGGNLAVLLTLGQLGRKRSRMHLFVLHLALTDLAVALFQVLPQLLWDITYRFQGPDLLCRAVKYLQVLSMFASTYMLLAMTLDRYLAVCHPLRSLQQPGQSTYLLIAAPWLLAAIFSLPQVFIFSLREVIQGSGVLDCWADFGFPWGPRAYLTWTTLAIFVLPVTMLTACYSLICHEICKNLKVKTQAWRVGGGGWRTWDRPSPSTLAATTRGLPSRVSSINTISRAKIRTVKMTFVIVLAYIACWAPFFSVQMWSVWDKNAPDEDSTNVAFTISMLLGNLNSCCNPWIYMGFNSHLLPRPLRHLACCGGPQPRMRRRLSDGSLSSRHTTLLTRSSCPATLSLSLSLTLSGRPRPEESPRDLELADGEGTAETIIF
Assay: Counterscreen Concentration-Response Assay for Antagonists of the Neuropeptide S Receptor: Vasopressin Receptor Calcium Signal Transduction
Conditions: CHO-AVPR1B, vasopressin-stimulated calcium fluorescence, FDSS
Excerpt: NIH Chemical Genomics Center [NCGC] NIH Molecular Libraries Probe Production centers Network [MLPCN] MLPCN Grant: X01-DA026210-01 Assay Submitter (PI): Heilig, Markus Alexander NCGC Assay Overview: Neuropeptide S receptor (NPSR), previously known as GPR154, is a recently de-orphanized G protein coupled receptor. Its endogenous ligand is the 20 amino acids peptide Neuropeptide S (NPS). […] NPS and its receptor are found in various tissues. Specifically they are highly expressed in brain areas that have been implicated in modulation of arousal, stress and anxiety. […] This change in intracellular calcium can be detected using a calcium indicator dye on a calcium imaging plate reader system (FDSS). […]
NCGC Assay Protocol Summary: A Chinese hamster ovary (CHO) cell line stably expressing human vasopressin receptor (AVPR1B) was maintained in F-12 Kaighn's media (Invitrogen, Carlsbad, CA, 21127) supplemented with 10 % FBS, 100 units/ml penicillin, 100 ug/ml streptomycin and 250 ug/ml geneticin at 37C, 5% CO2 in a humidified atmosphere. […] The assay was performed on a FDSS-7000 kinetic plate reader in 1536-well format. The maximums of kinetic fluorescence responses were converted into text files using the instrument's software data export utility. […] AC50 values were determined from concentration-response data modeled with the standard Hill equation. […]

Q: How did the max response turn out when Cc1c(P(=S)(c2ccccc2)c2ccccc2)[n+]2ccccc2n1C was run?
A: 7.72%
